Source: PubChem BioAssay
Rows were chosen to be rich in hits. Some 10% of all compounds tested hit in one or more screens of this group.
3T3 cytotox: kills NIH 3T3 cells. NIH 3T3 viability, CellTiter-Glo ATP luminescence, 48-72 h. Potency, µM (series often up to 96.7 µM), most hits filed as inhibitors. actives 4.3% (n = 94,000). AID 1345082; note: nearly all actives have a fitted effect of over 55% in size
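First NIH 3T3 cells are plated at 400 cells/well; next compound is pinned in; then plates incubate 48 or 72 hr at 37 °C; finally CellTiter-Glo is added and luminescence read after 10 min.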
GPT2 inh: inhibitors of human GPT2 alanine aminotransferase. Recombinant GPT2, coupled pyruvate oxidase/HRP Amplex Red fluorescence. Q8TD30. Potency, µM (highest dose often 57.7 µM), usual class: inhibitors. actives 0.25% (n = 100,000). AID 1671188; note: nearly all actives have a fitted effect of over 60% in size
Target sequence (Q8TD30 whole entry, looked up): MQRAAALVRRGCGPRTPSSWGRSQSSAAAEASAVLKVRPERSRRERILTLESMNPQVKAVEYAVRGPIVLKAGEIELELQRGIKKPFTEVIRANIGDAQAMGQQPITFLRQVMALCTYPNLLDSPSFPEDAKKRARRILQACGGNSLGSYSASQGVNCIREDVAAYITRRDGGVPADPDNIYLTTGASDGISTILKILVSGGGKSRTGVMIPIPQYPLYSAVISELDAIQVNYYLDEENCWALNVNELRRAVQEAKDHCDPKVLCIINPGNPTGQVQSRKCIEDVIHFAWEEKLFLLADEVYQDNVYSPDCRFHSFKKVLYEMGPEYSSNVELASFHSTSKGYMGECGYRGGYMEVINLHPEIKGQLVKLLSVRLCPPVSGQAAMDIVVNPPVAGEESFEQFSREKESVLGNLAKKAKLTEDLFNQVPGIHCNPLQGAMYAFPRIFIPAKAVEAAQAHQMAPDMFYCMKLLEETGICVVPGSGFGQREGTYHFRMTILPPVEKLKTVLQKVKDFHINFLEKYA
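GPT2 10ng/uL, a-KG 250uM, L-Ala 2mM, HEPES pH7.5 + 0.0001% Tween; 30 min RT. Then Amplex mix (PO/HRP/ThPP), 30 min RT dark, fluorescence. AOA 50uM used as positive control.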
NPR1 antag: antagonists of human natriuretic peptide receptor Npr1. P16066. HEK293 hNpr1 GloSensor cGMP, ANP-stimulated luminescence. Potency, µM (highest dose often 46.3 µM), usual class: inhibitors. actives 1.6% (n = 76,000). AID 1347048; calls by dose curve; note: nearly all actives have a fitted effect of over 60% in size
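HEK293 cells stably expressing human Npr1 and cGMP GloSensor pGS-40F, loaded 2 h with 2% GloSensor reagent, given compound 30 min at room temperature. Luminescence read before and 20 min after 0.1 nM hNppA.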
FLuc inh: blocks purified firefly luciferase enzyme activity; AID 1347043; purified P. pyralis luciferase, luminescence, biochemical; P08659; actives 2.5% (n = 76,000); Potency, µM (highest dose often 115 µM), usual class: inhibitors; note: nearly all actives have a fitted effect of over 65% in size
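Luminescence read by CCD imaging after purified firefly luciferase (10nM final) was added to substrate buffer holding 10uM D-luciferin and 10uM ATP, pH 7.5, pre-dosed with compound.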
HEK cytotox: HEK 293 cell cytotoxicity. HEK 293 viability, ATP luminescence (CellTiter-Glo), 48-72 h. Potency, µM (titrated, usually from 115 µM), usual class: inhibitors. actives 6.6% (n = 94,000); note: nearly all actives have a fitted effect of over 60% in size
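ATP-coupled CellTiter-Glo luminescence served as viability read-out, recorded 10 min after reagent addition at room temperature. HEK 293 cells, 250 cells/well, had been incubated with pintool-transferred compound for 48 or 72 hr at 37 degree Celsius.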
Npr1 antag conf: confirmation of human Npr1 natriuretic peptide receptor antagonists. shares compounds with NPR1 antag. HEK293 hNpr1 cGMP GloSensor luminescence, ANP-stimulated. Potency, µM (series often up to 57.6 µM), actives largely listed as inhibitors. actives 76% (n = 1,400). AID 1347044; calls by dose curve; note: nearly all actives have a fitted effect of over 70% in size
Npr2 selectivity: selectivity test of Npr1 antagonists against human Npr2 | shares compounds with NPR1 antag | HEK293 hNpr2 GloSensor cGMP luminescence, CNP-stimulated | Potency, µM (top dose mostly 57.6 µM), usual class: inhibitors | actives 67% (n = 1,400) | AID 1347046; calls by dose curve; note: nearly all actives have a fitted effect of over 70% in size
FLuc inh counter: counter-screen for Npr1 antagonists: firefly luciferase inhibitors | shares compounds with NPR1 antag | purified FLuc enzyme, luminescence, Km substrate | actives 0.7% (n = 1,400) | AID 1347047 | Potency, µM (titrated, usually from 57.6 µM), most hits filed as inhibitors; note: series mostly up to about 58 µM
GloSensor cGMP: counter-screen for Npr1 antagonists: GloSensor control cell line; shares compounds with NPR1 antag; HEK293 GloSensor cGMP, SNP-stimulated, luminescence; Potency, µM (titrated, usually from 57.6 µM), usual class: inhibitors; actives 69% (n = 1,400); calls by dose curve; note: nearly all actives have a fitted effect of over 70% in size
Each line names hits and unclear results; the compound was inactive in the other large screens (follow-up assays come after a bar, where shown). Unless noted, calls come from the whole dose curve; as a rule, active = well fitted curve in the direction sought with a large enough effect; inconclusive = small, poorly fitted or top-dose-only effect, or another doubt; inactive = no such curve, though single readings can be large; an effect the other way counts as inactive or inconclusive.

Cc1oc(C(O)c2ccccc2)nc1C(=O)NCc1ccco1 (stereo unspecified)	3T3 cytotox inconclusive, HEK cytotox inconclusive
COc1cccc(S(=O)(=O)N2CCC(n3cnnc3C(C)C)CC2)c1	3T3 cytotox inconclusive, NPR1 antag inconclusive | Npr1 antag conf inconclusive | Npr2 selectivity inconclusive | FLuc inh counter inactive | GloSensor cGMP inconclusive
COc1c[nH]c(CN2CCCC(Nc3ccc(C(C)C)cc3)C2)cc1=O (stereo unspecified)	3T3 cytotox inconclusive, NPR1 antag inconclusive, HEK cytotox inconclusive | Npr1 antag conf 22µM | Npr2 selectivity 19µM | FLuc inh counter inactive | GloSensor cGMP 22µM
Cc1cn2nnc(C(=O)NCc3ccc(C(C)C)cc3)c2c(=O)[nH]1	3T3 cytotox inconclusive, NPR1 antag inconclusive, HEK cytotox inconclusive | Npr1 antag conf 27.3µM | Npr2 selectivity inconclusive | FLuc inh counter inactive | GloSensor cGMP 24.3µM
COc1ccc(CN(C)C(=O)c2ccc3oc(C)cc3c2)c2cccnc12	3T3 cytotox inconclusive, NPR1 antag 5µM, HEK cytotox inconclusive | Npr1 antag conf 6.9µM | Npr2 selectivity 6.9µM | FLuc inh counter inactive | GloSensor cGMP 4.3µM
O=C(Nc1ccc(Cl)cc1)N1CCn2c(nn(-c3ccc(C(F)(F)F)cc3)c2=O)C1	3T3 cytotox inconclusive, NPR1 antag inconclusive, HEK cytotox inconclusive
CN1CCN(Cc2ccc(Nc3cnc4ccc(-c5ccccc5)nn34)cc2)CC1	3T3 cytotox inconclusive, NPR1 antag 32µM, HEK cytotox 25µM | Npr1 antag conf 31µM | Npr2 selectivity 31µM | FLuc inh counter inactive | GloSensor cGMP 22µM
CCOc1ccc(S(=O)(=O)N2CCC3(CC2)CN(C)CC3COC)cc1 (stereo unspecified)	3T3 cytotox inconclusive, HEK cytotox inconclusive
COCCN1C[C@H]2CN(Cc3cccc(OC)c3)CCN2C1=O	none
COc1ccc(C2Cn3nnc(-c4nc(C5CC5)no4)c3CO2)cc1 (stereo unspecified)	NPR1 antag inconclusive | Npr1 antag conf inconclusive | Npr2 selectivity inactive | FLuc inh counter inactive | GloSensor cGMP inactive
Cc1nc(N2CCC(NC(=O)c3nccc4ccccc34)CC2)cc(C(F)(F)F)n1	3T3 cytotox inconclusive, NPR1 antag 11.2µM, HEK cytotox inconclusive | Npr1 antag conf 19.3µM | Npr2 selectivity 17.2µM | FLuc inh counter inactive | GloSensor cGMP 13.7µM
Cn1ccc(C(=O)N2CC(CNC(=O)Nc3ccccc3)C3(C2)CN(c2ccccc2)C3)n1 (stereo unspecified)	3T3 cytotox inconclusive
O=C(Nc1cccc(F)c1)c1cnc(-c2ccc(F)cc2)nc1-c1ccncc1	3T3 cytotox inconclusive, NPR1 antag inconclusive, HEK cytotox 45µM | Npr1 antag conf inconclusive | Npr2 selectivity inconclusive | FLuc inh counter inactive | GloSensor cGMP inconclusive
COc1cccc(-c2ccccc2NC(=O)C2CCN(Cc3cc(OC)ccc3O)CC2)c1	3T3 cytotox inconclusive, GPT2 inh inconclusive, NPR1 antag inconclusive, HEK cytotox 17.8µM | Npr1 antag conf 24.3µM | Npr2 selectivity inconclusive | FLuc inh counter inactive | GloSensor cGMP 27.3µM
CCOc1ccc(CC(=O)N2CCC(Cc3nc(-c4ccc(F)cc4)no3)CC2)cc1	3T3 cytotox inconclusive, NPR1 antag 6.31µM, HEK cytotox inconclusive | Npr1 antag conf 5.44µM | Npr2 selectivity 6.11µM | FLuc inh counter inactive | GloSensor cGMP 4.85µM
CN(Cc1nc(Cc2ccccc2Cl)no1)Cc1cccc2cnccc12	3T3 cytotox inconclusive, NPR1 antag 14.1µM, HEK cytotox inconclusive | Npr1 antag conf 10.9µM | Npr2 selectivity 12.2µM | FLuc inh counter inactive | GloSensor cGMP 10.9µM
COc1ccc(-c2noc([C@@H]3C[C@H](NC(=O)c4ccc(F)cc4)CN3C)n2)cc1	3T3 cytotox inconclusive, HEK cytotox inconclusive
O=C(Nc1ccccc1)N1CC(Oc2cccc(-c3nc(-c4ccccc4)no3)c2)C1	3T3 cytotox inconclusive, FLuc inh inconclusive, HEK cytotox inconclusive
COc1ccccc1-c1cccc(CN2CCCC(C(=O)N3CCCC3)C2)c1 (stereo unspecified)	3T3 cytotox inconclusive, HEK cytotox inconclusive (no result: NPR1 antag, FLuc inh)
COCC1CN(C2CCC2)CC12CCN(Cc1ccc(OC)c(OC)c1)CC2 (stereo unspecified)	3T3 cytotox inconclusive, HEK cytotox inconclusive
O=C(NCCc1ccccc1)C1CCc2ncc(-c3ccsc3)n2C1 (stereo unspecified)	3T3 cytotox inconclusive, NPR1 antag inconclusive, HEK cytotox inconclusive | Npr1 antag conf inconclusive | Npr2 selectivity inactive | FLuc inh counter inactive | GloSensor cGMP inactive
COc1cccc(-c2noc(COC(=O)C3=CN(Cc4ccccc4)S(=O)(=O)N=C3C)n2)c1	FLuc inh inconclusive, HEK cytotox inconclusive
O=C1CCCCC(C(=O)N2CCc3ccccc3C2)N1 (stereo unspecified)	HEK cytotox inconclusive
O=C(C[C@@H]1CCNC[C@@H]1Cc1cc(CSc2ccccc2)on1)NCc1ccc(F)cc1	3T3 cytotox inconclusive, GPT2 inh inconclusive, HEK cytotox inconclusive
N#Cc1ccc([S+](=O)([O-])N2CCC3(CC2)OCCN(CC2CCOCC2)C3=O)cc1	3T3 cytotox inconclusive
Cc1ccc([S+](=O)([O-])N2CCCC2C(=O)N2CCC(N3Cc4ccccc4C3=O)CC2)cc1 (stereo unspecified)	3T3 cytotox inconclusive, HEK cytotox inconclusive (no result: NPR1 antag, FLuc inh)
O=C(c1ccc(F)cc1)N1CCC(Cc2nc(-c3ccccc3)no2)CC1	3T3 cytotox inconclusive, NPR1 antag 5µM, HEK cytotox inconclusive | Npr1 antag conf 4.8µM | Npr2 selectivity 6.1µM | FLuc inh counter inactive | GloSensor cGMP 5.4µM
O=C(N[C@H]1CCN2C(=O)c3cc(-c4ccc(F)cc4F)ccc3NC(=O)[C@H]12)c1cccs1	3T3 cytotox inconclusive, HEK cytotox inconclusive | Npr1 antag conf inconclusive | Npr2 selectivity inconclusive | FLuc inh counter inconclusive | GloSensor cGMP inactive
Cn1ncc2c(C(=O)NCC3CCCCC3)cc(-c3cccc(C(F)(F)F)c3)nc21	none (no result: GPT2 inh, NPR1 antag, FLuc inh)
